# BAZ2B block: BAZ2B (human) inhibition. Q9UIF8. hit rate 4.4% among 360,000. Potency, µM (highest dose often 114 µM), for the others: at the highest dose activity change, negative = inhibition, hits mostly inhibitors. AlphaScreen BAZ2B-H3K14Ac peptide displacement; also: % is scaled to controls: 0 for no effect and ±100 for the full control effect; nearly all actives have a fitted effect of over 60% in size
#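 AlphaScreen displacement: compounds (up to 110uM) incubated 30 min at room temperature with a preformed 50 nM BAZ2B/50 nM biotinylated H3K14Ac peptide complex in PBS pH 7.4 with Tween-20. Donor and acceptor beads at 10 ug/mL final added, 20 min light-protected before reading.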
# JMJD2A Tudor inh: blocks the human JMJD2A Tudor domain. AlphaScreen JMJD2A-Tudor / H3K4me3 peptide binding. hit rate 4.4% among 390,000. Potency, µM (doses to about 114 µM), inactives show at the highest dose activity change, negative = inhibition, usual class: inhibitors. O75164; also: % is scaled to controls: 0 for no effect and ±100 for the full control effect; nearly all actives have a fitted effect of over 50% in size
# L3MBTL1 inh: inhibitors of human L3MBTL1 | Q9Y468 | hit rate 0.66% among 230,000 | AlphaScreen L3MBTL1–H3K9me1 peptide binding | Potency, µM (top dose mostly 57.1 µM), inactives show top-dose activity, negative = inhibition, hits mostly inhibitors; also: % is scaled to controls: 0 for no effect and ±100 for the full control effect; nearly all actives have a fitted effect of over 60% in size
# Target sequence (Q9Y468 whole entry, looked up): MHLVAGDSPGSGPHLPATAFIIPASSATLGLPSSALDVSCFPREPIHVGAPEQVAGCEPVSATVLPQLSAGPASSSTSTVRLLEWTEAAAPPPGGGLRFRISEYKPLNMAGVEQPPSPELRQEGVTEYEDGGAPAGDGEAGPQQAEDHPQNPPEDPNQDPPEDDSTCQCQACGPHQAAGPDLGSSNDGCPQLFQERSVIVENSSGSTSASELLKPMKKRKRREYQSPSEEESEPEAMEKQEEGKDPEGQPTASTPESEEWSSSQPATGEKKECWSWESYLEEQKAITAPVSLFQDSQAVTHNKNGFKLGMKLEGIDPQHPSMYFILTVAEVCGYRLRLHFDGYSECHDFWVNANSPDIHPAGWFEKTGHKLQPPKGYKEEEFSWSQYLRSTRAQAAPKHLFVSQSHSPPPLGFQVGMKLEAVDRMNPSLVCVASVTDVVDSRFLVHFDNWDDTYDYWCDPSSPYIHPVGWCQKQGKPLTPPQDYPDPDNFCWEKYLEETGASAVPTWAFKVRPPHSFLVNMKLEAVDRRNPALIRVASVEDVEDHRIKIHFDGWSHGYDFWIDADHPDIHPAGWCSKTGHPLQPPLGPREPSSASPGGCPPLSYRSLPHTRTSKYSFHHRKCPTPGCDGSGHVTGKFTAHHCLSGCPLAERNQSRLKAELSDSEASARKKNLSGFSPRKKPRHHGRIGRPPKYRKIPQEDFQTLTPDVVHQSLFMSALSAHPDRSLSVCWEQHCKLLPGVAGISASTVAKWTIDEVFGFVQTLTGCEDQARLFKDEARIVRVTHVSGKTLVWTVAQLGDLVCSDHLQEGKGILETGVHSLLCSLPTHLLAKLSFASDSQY
#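 AlphaScreen proximity signal between nickel-chelate acceptor and streptavidin donor beads (final 10 ug/mL) reports binding of 50 nM L3MBTL1 to 75 nM biotin-H3 K9me1 peptide; complex incubated with compounds 30 min at room temperature; cefsulodin titration as control.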
# HP1b chromo inh: HP1-beta chromodomain-methylated histone interaction inhibition; Potency, µM (series often up to 114 µM), for inactives: at the highest dose activity change, negative = inhibition, usual class: inhibitors; hit rate 0.56% among 390,000; AlphaScreen HP1-beta / biotin-H3K9me3 peptide binding; P83916; also: nearly all actives have a fitted effect of over 70% in size
#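 AlphaScreen: HP1-beta (50 nM) preformed 30 min with biotin-H3(1-18)K9me3 peptide (50 nM) in PBS pH 7.4, 0.01% Tween-20. Compound added for 30 min at RT, then streptavidin donor/nickel chelate acceptor beads (10 ug/mL) for 30 min.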
# G9a block: inhibitors of human histone lysine methyltransferase G9a | G9a H3K9 monomethylation, AlphaScreen, 2 h | hit rate 8.8% among 350,000 | Potency, µM (series often up to 102 µM), inactives show top-dose activity, negative = inhibition, actives largely listed as inhibitors; also: % is scaled to controls: 0 for no effect and ±100 for the full control effect; nearly all actives have a fitted effect of over 75% in size
#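 G9a (20 nM) was preincubated 15 min with compound, then reacted 2 h at room temperature with 500 nM biotin-H3K9 peptide and 20 µM SAM. Monomethyl-H3K9 detected by AlphaScreen using anti-H3K9me1 antibody.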
# The depositor's hits bear a star; u = inconclusive; x = no result given; [ ] = remark or other dose. Shown are actives, neighbours in structure and some others; about 11% of the full set was active somewhere. Calls follow the shape of the dose curve; as a rule, active = well fitted inhibition curve with a large enough effect; inconclusive = small, poorly fitted or top-dose-only effect; inactive = no such curve, though single readings can be large or run the other way. Potency is read from the fitted curve at half-maximal effect.
SMILES,BAZ2B block,JMJD2A Tudor inh,L3MBTL1 inh,HP1b chromo inh,G9a block
COc1ccccc1CNC(=O)Cc1ccccc1,2.4%,-1.1%,6.1%,47.0%,u
CCOc1cccc(NC(=O)/C(C#N)=C\c2cccnc2)c1,u,-6.2%,-3.7%,26.3%,70.8µM*
O=S(=O)(Nc1cccc2ccccc12)c1ccc2ccccc2c1,x,79.4µM*,x,u,x
CN1/C(=C\C(=O)COc2ccc3c(c2)OCO3)C(C)(C)c2ccccc21,28.2µM*,u,10.0%[11.4 µM],u,u
CC(=O)Nc1cccc(C(=O)Nc2cccc3ncccc23)c1,0.6%,-6.0%,x,28.6%,44.7µM*
OC1CCN(Cc2cccc(Oc3ccccc3)c2)CC1,0.9%,-9.0%,5.8%,16.8%,-1.4%[59 µM]
O=C(COC(=O)c1cc(Br)ccc1O)NNC(=O)c1ccc([N+](=O)[O-])cc1,-0.4%,-5.2%,-8.3%,41.8%,44.7µM*
Cc1ccc(CNC(=O)CCN2C(=O)C(C)Oc3ccc(C)cc32)cc1 (centres undefined),10.5%,-5.5%,x,19.2%,9.8%[59 µM]
COc1cccc(NC(=O)CSc2nc3ccc(NC(=O)c4cccs4)cc3s2)c1,-15.1%,-1.7%,x,64.0%,1.5%[59 µM]
COc1ccc(NC(=O)CC(=O)Nc2ccc(OC)cc2OC)c(OC)c1,5.2%,-7.4%,-1.0%[11.4 µM],24.5%,1.6%[12.7 µM]
CSc1ccc(CN2CCCCCC2)cc1,-12.0%,5.01µM*,2.9%,u,11.2µM*
O=C(N/N=C/c1ccc(OCc2ccccc2)cc1)c1ccncc1,-18.2%,-9.5%,-8.9%,72.2%,-17.3%
Cc1cccc(-n2c(=O)c3ccccc3n(Cc3ccc(F)cc3)c2=O)c1,-2.5%,8.2%,x,15.5%,10.7%[59 µM]
CCOc1ccc(NC(=O)CCCn2c(C)c3cnn(-c4ccccc4)c(=O)c3c2C)cc1,-1.6%,-22.8%,x,19.7%,42.6%[59 µM]
COc1ccccc1/C=C\C=N\n1c(-c2ccc(Cl)cc2)n[nH]c1=S,-10.5%,-31.2%,-1.8%,-16.1%,4.47µM*
COc1cccc(CN2CCN(C(=O)c3ccc(-c4ccccc4)cc3)CC2)c1,50.1µM*,2.24µM*,-12.8%,31.6µM*,12.6µM*
Cc1ccc(OCC(=O)c2cc(C)n(-c3cc(C)on3)c2C)c([N+](=O)[O-])n1,u,-31.8%,-18.7%,-9.5%,50.1µM*
Clc1ccc(OCc2cn3cccnc3n2)c2ncccc12,-5.0%,-15.8%,x,24.1%,6.0%[12.7 µM]
O=C(NCC(c1cccnc1)N1CCc2ccccc21)c1ccc(F)cc1 (centres undefined),10.8%,-12.5%,x,26.3%,-1.7%[59 µM]
CCO/C(=C/c1sc2ccc(OC)cc2[n+]1CCCS(=O)(=O)[O-])CC,-10.2%,23.2%,x,69.3%,-2.7%[59 µM]
CSc1nnc(NC(=O)c2ccc(S(=O)(=O)N3CCOCC3)cc2)s1,-4.0%,5.1%,x,55.8%,10µM*
O=C(N/N=C/c1ccc([N+](=O)[O-])cc1)c1cc(C2CC2)[nH]n1,-19.4%,-11.0%,x,40.1%,79.4µM*
CC(=O)c1cccc(NC(=O)c2nccnc2C(=O)O)c1,-10.2%,20µM*,1.3%,15.0%,u
Cc1cccc(N2C(=O)/C(=C\c3ccc(C(=O)O)cc3)c3ccccc3C2=O)c1,u,-28.3%,1.4%,27.0%,44.7µM*
Cc1ccc2c(CC(=O)Nc3ccc(S(=O)(=O)N4CCCCC4)cc3)coc2c1,u,-19.4%,x,6.4%,-38.7%[59 µM]
SMILES,BAZ2B block,JMJD2A Tudor inh,L3MBTL1 inh,HP1b chromo inh,G9a block
C#CCOCCOCCOCCNc1nc(N2CCN(C(=O)[C@H](Cc3cc4ccccc4[nH]3)n3cc(C(N)CC(C)C)nn3)CC2)nc(N2CCN(C(=O)[C@H](CCC(=O)O)n3cc(C(N)[C@H](C)CC)nn3)CC2)n1 (some centres undefined),44.7µM*,56.2µM*,-6.4%,13.3%,0.7%[12.7 µM]
CC(=O)c1ccc(OCCCC(=O)OCC(=O)Nc2ccc3[nH]c(=O)[nH]c3c2)cc1,5.6%,-30.3%,6.1%,-3.5%,10.3%[0.501 µM]
O=C(NCCc1ccc(Cl)cc1)c1ccc(CS(=O)(=O)Cc2ccc(Cl)cc2)o1,-3.0%,-29.7%,x,-11.5%,9.6%[59 µM]
COC(=O)C1Cc2c([nH]c3ccccc23)CN1 (centres undefined),-31.6%,-29.5%,-0.5%,23.3%,39.8µM*
CCN(CC)C(=O)CC(c1ccc(OC)cc1)c1c(OC)cc(OC)c2c(-c3ccccc3)cc(=O)oc12 (centres undefined),x,u,x,4.7%,x
Cn1c(=O)c2c(-c3ccccc3Cl)n(Cc3ccc(Cl)cc3)cc2n(C)c1=O,-27.1%,-27.4%,x,-17.5%,-31.3%[59 µM]
Cc1ccsc1S(=O)(=O)N1CCCC(CCC(=O)NCc2ccccc2F)C1 (centres undefined),-16.0%,-15.8%,-0.4%,56.9%,79.4µM*
COc1ccccc1C1C(C(=O)c2ccco2)=C(O)C(=O)N1c1cc(C)on1 (centres undefined),-21.4%,-9.0%,x,24.8%,u
